HT1080NT lethal: qHTS for induction of synthetic lethality in tumor cells producing 2HG: qHTS for the HT-1080-NT fibrosarcoma cell line; HT-1080-NT fibrosarcoma viability, CellTiter-Glo ATP luminescence, 48 h; Potency, µM (highest dose often 46.1 µM), for inactives: at the top dose activity, negative = less viability, actives largely listed as cytotoxic; actives 1.6% (n = 360,000);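 note: NT is the 2HG producing partner of a matched IDH1 knockdown line; 0% = DMSO-treated cells and -100% = media-only wells without cells; nearly all actives have a fitted effect of over 55% in size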
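A 48-hour cytotoxicity screen used HT-1080-NT cells plated 2 hours before compound delivery. ATP-based CellTiter-Glo luminescence measured viability, normalized to DMSO and no-cell controls.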
KB-3-1 tox: qHTS assay for MDR1-selective chemotherapeutics: Primary screen using the parental adenocarcinoma cell KB-3-1. KB-3-1 viability, CellTiter-Glo ATP luminescence, 72 h. Potency, µM (series often up to 46.1 µM), hits mostly cytotoxic. actives 1.4% (n = 400,000); note: % is set by controls: 0 for no effect and ±100 for the full control effect; nearly all actives have a fitted effect of over 60% in size
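Cytotoxicity measured as CellTiter-Glo luminescence after 72 h at 37 C. Compound titrations were pinned onto drug-naive KB-3-1 parental adenocarcinoma cells grown in DMEM with 10% FBS, and normalized data fitted to concentration-response curves.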
MCF10A rerep: A quantitative high throughput screen for small molecules that induce DNA re-replication in MCF 10a normal breast cells | MCF 10A DNA re-replication, Hoechst nuclear intensity, 48 h | Potency, µM (titrated, usually from 46.1 µM), inactives show at the top dose activity, positive = re-replication, actives largely listed as activators | actives 2.9% (n = 350,000) | AID 624296, 2012; note: % of control where 0% means no effect; nearly all actives have a fitted effect of over 50% in size
KB-V1 MDR tox: qHTS assay for MDR1-selective chemotherapeutics: Primary screen using the drug-selected MDR subline cells KB-V1; Potency, µM (doses to about 46.1 µM), most hits filed as cytotoxic; actives 3.4% (n = 400,000); KB-V1 MDR cells viability, CellTiter-Glo, 72 h; note: % is set by controls: 0 for no effect and ±100 for the full control effect; nearly all actives have a fitted effect of over 60% in size
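Potencies derive from concentration-effect curves fitted to normalized luminescence (CellTiter-Glo) of KB-V1 cells treated for 72 h at 37 degrees C in phenol-red-free DMEM containing 10% FBS.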
SW480 rerep: A quantitative high throughput screen for small molecules that induce DNA re-replication in SW480 colon adenocarcinoma cells | SW480 DNA re-replication, Hoechst DNA content imaging, 48 h | Potency, µM (doses to about 46.1 µM), without a hit: at the top dose re-replication activation, actives largely listed as activators | actives 1.8% (n = 340,000) | AID 624297, 2012; note: % of control where 0% means no effect; nearly all actives have a fitted effect of over 55% in size
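Compounds, transferred as 23 nL by pin tool, were incubated with cells for 48 hr; DNA content per nucleus was then quantified by Hoechst staining and fluorescence plate imaging.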
HT1080 IDH1KD tx: qHTS for induction of synthetic lethality in tumor cells producing 2HG: qHTS for the HT-1080-IDH1KD cell line | actives 2% (n = 360,000) | Potency, µM (top dose mostly 46.1 µM), without a hit: top-dose activity, negative = toxicity, hits mostly cytotoxic | HT-1080 IDH1 knockdown viability, ATP luminescence, 48 h;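 note: 0% = DMSO wells and -100% = cell-free medium wells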
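Knockdown cells (IDH1KD HT-1080) received compounds 2 h after plating at 750 cells/well and were kept 48 h at 37 °C in 5% FBS RPMI. A CellTiter-Glo luminescence read gave % activity for curve fitting.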
Active calls of the source: *; i = inactive; u = inconclusive; x = no result given; [ ] = remark or other dose. This is a sample that favours compounds with a hit; in the whole collection about 7.9% have one here. Calls come from the whole dose curve; as a rule, active = well fitted curve in the direction sought with a large enough effect; inconclusive = small, poorly fitted or top-dose-only effect, or another doubt; inactive = no such curve, though single readings can be large; an effect the other way counts as inactive or inconclusive. Potency is the fitted concentration of half-maximal effect.

SMILES	HT1080NT lethal	KB-3-1 tox	MCF10A rerep	KB-V1 MDR tox	SW480 rerep	HT1080 IDH1KD tx
N#Cc1cccc(OCCCN2CCC(C(O)(c3ccccc3)c3ccccc3)CC2)c1	u	u	x	23.1µM*	x	u
CC1Cc2ccccc2N1C(=O)c1cc2sccc2n1Cc1ccc(F)cc1 (stereo not given)	-5.1%	u	u	20.6µM*	u	-9.9%
CCOc1ccc(C2CC(=O)NC3=C2C(=O)CCC3)cc1 (stereo not given)	8.1%	i	-1.9%	i	-3.7%	6.4%
CSc1ccc(CCNC(=O)c2cc3n(n2)CCCN(Cc2ccc(C)cc2)C3=O)cc1	x	i	x	i	x	x
CCn1c(SCC(=O)N2CCC(C)CC2)nnc1-c1ccccc1O	x	i	x	i	x	x
CC(C)C[C@@H]1O[C@H](CCc2ccccc2)CC2=C1C(=O)OC(C)(C)O2	u	u	x	i	x	23.1µM*
O=P(NCc1ccccc1)(OCc1ccccc1)OCc1ccccc1	4.5%	i	18.3%	9.2µM*	-3.3%	24.0%
O=C(NC(c1ccc(F)cc1)c1ccc2ccccc2n1)C1CCN(Cc2ccc3ccccc3n2)CC1 (stereo not given)	u	u	x	i	x	23.1µM*
COc1ccc(S(=O)(=O)N(C)[C@H]2C[C@H]3c4cc(Oc5ccccc5C)ccc4CCN3C(=O)[C@H]2[C@H](C)O)cc1	-22.4%	i	x	i	x	u
O=C(c1cccnc1)N1CCc2ccccc2C1	3.9%	i	-5.8%	i	13.6%	-15.2%
COc1ccc(NC(=O)c2oc3ccccc3c2NC(=O)C2CCCCC2)c(OC)c1	x	i	x	i	x	x
Cc1ccc(-c2csc(-c3c[nH]c4ccccc34)n2)c(C)c1	u	u	14.6µM*	u	u	18.4µM*
Cc1nc(NC(=O)c2ccccc2)sc1-c1csc(N)n1	-19.1%	3.66µM*	16.4µM*	u	-1.0%	u
COc1cc(Cl)c(C)cc1NC(=O)CSC	14.2%	i	-0.6%	u	-1.1%	1.6%
CSc1nc(NCc2ccccc2)c2c3c(sc2n1)CN(C)CC3	u	i	23.1µM*	u	0.8%	u
O=C(COc1ccc(Cl)cc1Cl)Nc1ccccn1	-24.7%[9.24 µM]	u	0.1%	u	-1.3%	10µM*
CCCn1nc(NC(=O)c2cccs2)c2cc3ccccc3nc21	-1.0%	i	5.8µM*	u	14.6µM*	3.1%
CN(C)S(=O)(=O)c1cccc(NC(=O)CSc2nncn2-c2ccccc2)c1	-2.9%	u	0.651µM*	i	-47.4%	3.8%
CNC(=O)c1cc(Oc2ccc(NC(=O)Nc3ccc(Cl)c(C(F)(F)F)c3)cc2)ccn1	u	u	16.4µM*	u	u	u
COc1cc(Cl)c(NC(=O)c2cc(S(=O)(=O)N3CCOCC3)cn2C)c(OC)c1	x	i	x	i	x	x
COc1ccccc1/C=N/NC(=O)c1nnn(-c2nonc2N)c1-c1cccs1	-8.5%	i	-0.7%	i	23.1µM*	-4.1%
Cc1ccc(-c2nc(N=Nc3ccc(O)cc3)n[nH]2)cc1	11.5%	i	u	13µM*	-3.4%	-15.3%
CCCn1nc(NC(=O)c2ccncc2)c2cc3ccccc3nc21	-0.9%	i	5.0%	i	0.9%	-10.1%
O=C(NCCNc1ccc([N+](=O)[O-])cc1C(F)(F)F)c1ccccc1	0.9%	i	-64.5%	16.4µM*	18.1%	-9.9%
C=C1CCC[C@]2(C)C[C@H]3OC(=O)C(CNC(CC)CO)[C@H]3CC12 (stereo not given in full)	u	i	18.6%	i	u	20.6µM*
SMILES	HT1080NT lethal	KB-3-1 tox	MCF10A rerep	KB-V1 MDR tox	SW480 rerep	HT1080 IDH1KD tx
O=C(Nc1cccc2ccccc12)c1csc(COCCO)n1	-28.0%	i	x	i	x	-24.6%
COc1ccc(/C=C/C(=O)Nc2cc(C(F)(F)F)ccc2Cl)cc1OC	3.7%	i	1.5%	20.6µM*	-5.0%	6.1%
O=C1C2C3C=CC(CNS(=O)(=O)c4ccccc4)(O3)C2C(=O)N1c1ccc(Cl)cc1 (stereo not given)	2.2%	i	u	u	11.6µM*	-10.5%
CC(=O)c1c(C(C)=O)c(C)n(-c2cccc([N+](=O)[O-])c2)c1C	-6.2%	i	4.3%	i	-1.6%	-4.5%
CC1CCc2c(sc(NC(=O)CSc3ncn[nH]3)c2C#N)C1 (stereo not given)	-26.3%	u	18.4µM*	i	5.1%	u
Cc1ccc(-c2nn(-c3ccccc3)cc2/C=C2\SC(=S)N(CC(=O)O)C2=O)cc1	-7.1%	i	13.2%	i	-26.9%	-4.7%
CC1CCN(Cc2c(C(=O)N/N=C/c3ccccc3O)nnn2-c2nonc2N)CC1	u	5.17µM*	-8.0%	u	6.2%	5.17µM*
CC(=O)Oc1ccc(N2C(=O)C3C4C=CC(CO)(O4)C3C2=O)cc1 (stereo not given)	-7.0%	i	u	i	u	0.5%[9.24 µM]
O=C(COc1ccc2ccccc2c1)NNC(=O)Cc1ccccc1	25.6%	i	-7.9%	i	-30.0%	17.8%
Oc1[nH]c2ccccc2c1N=Nc1ccccn1	12.1%	i	-3.4%	i	-4.9%	5.0%
O=C(NCCOc1cccc(Oc2ccccc2)c1)c1cc(-n2cnnc2)ccc1Cl	-14.5%	i	2.8%	16.4µM*	0.1%	u
CCc1ccc(C2c3[nH]c4ccccc4c3CCN2C(=O)CN2CCN(CC)CC2)cc1 (stereo not given)	23.1µM*	u	u	i	u	u
Cc1ccc(CN(Cc2ccco2)c2cnc(S(C)(=O)=O)nc2C(=O)Nc2ccc(Br)cc2)o1	x	i	x	u	x	x
OC(c1ccccc1)c1nc(/C=C/c2ccccc2)cs1 (stereo not given)	-5.7%	i	x	i	x	5.0%
Cc1csc(Sc2ccc([N+](=O)[O-])cc2C(=O)OCC(=O)NC2CCCC(C)C2C)n1 (stereo not given)	0.8%	i	17.8µM*	i	u	6.5%
CCCCCC(=O)N[C@@H](c1ccccc1)[C@@H](O)C(=O)O[C@H]1C[C@@]2(O)[C@@H](OC(=O)c3ccccc3)C3[C@](C)(C(=O)[C@H](OC(C)=O)C(=C1C)C2(C)C)[C@@H](O)C[C@H]1OC[C@@]31OC(C)=O (stereo not given in full)	u	0.206µM*	u	u	0.184µM*	0.0058µM*
O=C(CNc1ccc2ccccc2c1)N/N=C/c1cc2ccccc2nc1Cl	-1.9%	i	18.4µM*	i	-2.4%	3.4%
CSC1=NC=C(C#N)C2=NC(c3c(Cl)cccc3Cl)NN12 (stereo not given)	u	i	x	i	x	u

Screening results from PubChem.
